Measurements: the supplement of paper PMC10849652
About 8,800 targets were measured; listed, in parts, are those with a hit and a random draw of the rest. About 0.5% of all pairs of compound and target were hits.

Experiments:
Assay in all cases: log2 fold change, soluble protein after heating vs DMSO (PISA); higher = thermal stabilisation; K562 lysate, 10 uM; active = over 0.2 and 3.5 SD of the protein, either way, in both replicates (recomputed)
[1] = compound: C#Cc1cccc(Nc2ncnc3cc(OCCOC)c(OCCOC)cc23)c1 [erlotinib]
Summary of the method: (§1)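 Thermal stability, expressed as log-two fold change relative to solvent controls, is given from duplicates. Crude K562 extract in PBS pH 7.4 with 1 mM MgCl2, at 1 mg/mL protein, was treated with 10 μM compound for 30 min and heated in aliquots for 3 min across 48°C-58°C. After pooling, adjustment to 0.5% NP-40 at 4°C and centrifugation at 21,000xg for 90 min, supernatant protein was measured by TMTpro 16plex LC-MS/MS with channel sums equalised.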

[2] = compound: C/C(=N\NC(=O)C1=CC(=CC=C1)S(=O)(=O)N2CCOCC2)/C3=C(C=CC(=C3)Cl)O
Summary of the method: as §1

[3] = compound: C1=CC(=CC=C1C2=NC3=C(N2)C=C(C=C3)C(=O)N)OC4=CC=C(C=C4)Cl
Summary of the method: as §1

[4] = compound: C1=CC2=C(C=CC(=C2)/C=C\3/C(=O)NC(=NCC4=CC=CS4)S3)N=C1
Summary of the method: as §1

[5] = compound: C1=CC2=NC=CN=C2C=C1/C=C/3\C(=O)NC(=O)S3
Summary of the method: as §1

[6] = compound: C1=CC=C(C=C1)C2=NC(=C(N2)C3=CC=NC=C3)C4=CC(=C(C=C4)Cl)O
Summary of the method: as §1

[7] = compound: C1=CC=C2C(=C1)C3=NNC4=CC=CC(=C43)C2=O
Summary of the method: as §1

[8] = compound: C1CCN(C1)C(=O)NC2=CC=CC(=C2)NC3=NC=C(C(=N3)NCCC4=CN=CN4)Br
Summary of the method: as §1

[9] = compound: C1CN(CCC1(CC2=CC=C(C=C2)Cl)N)C3=NC=NC4=C3C=CN4
Summary of the method: as §1

[10] = compound: C1COCCN1CCN2C3=CC=CC=C3N=C2NC(=O)C4=CC(=CC=C4)[N+](=O)[O-] [IRAK-1-4 Inhibitor I]
Summary of the method: as §1

[11] = compound: C=CC(=O)N1CCC[C@@H](n2nc(-c3ccc(Oc4ccccc4)cc3)c3c(N)ncnc32)C1 [ibrutinib]
Summary of the method: as §1

[12] = compound: CC(=O)c1cnc2ccc(-c3cc(Cl)c(O)c(Cl)c3)nc2c1N[C@H]1CC[C@H](CN(C)C)CC1
Summary of the method: as §1

[13] = compound: CC(C)(C)Cn1c(N)nc2ccc(-c3[nH]c(C(C)(C)C)nc3-c3ccc(F)cc3)nc21 [ralimetinib]
Summary of the method: as §1

[14] = compound: CC(C)(O)CC(=O)NCCn1ccc2ncnc(Nc3ccc(Oc4cccc(C(F)(F)F)c4)c(Cl)c3)c21
Summary of the method: as §1

[15] = compound: CC(C)C1=C2N=C(C=C(N2N=C1)NCC3=CC=CC=C3)NCCCCCCN
Summary of the method: as §1

[16] = compound: CC1=C(C(CC(=O)N1)C2=CC=C(C=C2)C(F)(F)F)C(=O)NC3=C(C=C4C(=C3)C=NN4)F
Summary of the method: as §1

[17] = compound: CC1=C(C2=C(C=C1)C(=O)C3=CC=CC=C3N2CCCN)C
Summary of the method: as §1

[18] = compound: CC1=C(C=C(C=C1)NC(=O)C2=CC(=CC=C2)C(C)(C)C#N)NC3=CC4=C(C=C3)N=CN(C4=O)C
Summary of the method: as §1

[19] = compound: CC1=C(C=C(C=C1)NC(=O)C2=CC(=CC=C2)N(C)C)NC(=O)C3=CC=C(C=C3)O
Summary of the method: as §1

[20] = compound: CC1=CC=C(C=C1)SC2=C3C=C(SC3=CN=C2)C(=O)N
Summary of the method: as §1

Measured: log2 fold change

UBE2H (UniProt P62256)
Sequence of UniProt P62256 (P62256 whole entry, looked up): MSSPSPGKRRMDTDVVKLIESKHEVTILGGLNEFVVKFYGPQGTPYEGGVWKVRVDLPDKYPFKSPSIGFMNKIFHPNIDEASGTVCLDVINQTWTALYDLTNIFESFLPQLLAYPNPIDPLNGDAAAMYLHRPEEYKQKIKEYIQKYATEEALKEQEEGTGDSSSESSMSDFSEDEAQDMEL
inactive: [1] -0.002 | [2] -0.002 | [3] 0.009 | [4] 0.008 | [5] 0.014 | [6] 0.029 | [7] 0.019 | [8] 0.013 | [9] -0.036 | [10] -0.026 | [11] 0.032 | [12] 0.026 | [13] -0.033 | [14] -0.002 | [15] -0.004 | [16] 0.064 | [17] 0.022 | [18] 0.005 | [19] 0.026 | [20] -0.027

TRAF2 isoform 2 (UniProt Q12933)
inactive: [1] 0.026 | [2] -0.002 | [3] 0.008 | [4] 0.013 | [5] -0.016 | [6] -0.01 | [7] -0.015 | [8] -0.008 | [9] 0.029 | [10] 0.033 | [11] -0.026 | [12] -0.002 | [13] 0.022 | [14] -0.022 | [15] -0.051 | [16] -0.004 | [17] -0.028 | [18] 0.029 | [19] -0.009 | [20] -0.006

UBL4A (UniProt P11441)
Sequence of UniProt P11441 (P11441 whole entry, looked up): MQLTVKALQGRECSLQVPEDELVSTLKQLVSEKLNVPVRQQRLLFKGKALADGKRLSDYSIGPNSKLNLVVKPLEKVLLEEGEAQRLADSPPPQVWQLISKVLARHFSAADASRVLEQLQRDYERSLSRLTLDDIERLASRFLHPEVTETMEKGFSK
inactive: [1] -0.04 | [2] 0.014 | [3] -0.069 | [4] 0.005 | [5] 0.087 | [6] 0.021 | [7] 0.04 | [8] 0.024 | [9] -0.028 | [10] -0.042 | [11] 0.056 | [12] 0.055 | [13] 0 | [14] 0.049 | [15] 0.009 | [16] -0.023 | [17] -0.02 | [18] -0.044 | [19] -0.002 | [20] 0.025

TRIM65 (UniProt Q6PJ69)
inactive: [1] 0.047 | [2] -0.072 | [3] -0.008 | [4] 0.021 | [5] -0.005 | [6] -0.044 | [7] -0.054 | [8] 0.026 | [9] 0.007 | [10] -0.025 | [11] 0.053 | [12] 0.073 | [13] 0.046 | [14] -0.035 | [15] 0.005 | [16] 0.047 | [17] 0.006 | [18] 0.006 | [19] 0.003 | [20] -0.063

TBRG4 (UniProt Q969Z0)
inactive: [1] 0.033 | [2] -0.048 | [3] -0.036 | [4] 0.001 | [5] 0.013 | [6] -0.044 | [7] -0.031 | [8] 0.013 | [9] 0.008 | [10] -0.009 | [11] 0.014 | [12] 0.025 | [13] 0.002 | [14] -0.023 | [15] -0.011 | [16] 0.001 | [17] 0.062 | [18] -0.041 | [19] 0.044 | [20] -0.023

TFCP2 (UniProt Q12800)
Sequence of UniProt Q12800 (Q12800 whole entry, looked up): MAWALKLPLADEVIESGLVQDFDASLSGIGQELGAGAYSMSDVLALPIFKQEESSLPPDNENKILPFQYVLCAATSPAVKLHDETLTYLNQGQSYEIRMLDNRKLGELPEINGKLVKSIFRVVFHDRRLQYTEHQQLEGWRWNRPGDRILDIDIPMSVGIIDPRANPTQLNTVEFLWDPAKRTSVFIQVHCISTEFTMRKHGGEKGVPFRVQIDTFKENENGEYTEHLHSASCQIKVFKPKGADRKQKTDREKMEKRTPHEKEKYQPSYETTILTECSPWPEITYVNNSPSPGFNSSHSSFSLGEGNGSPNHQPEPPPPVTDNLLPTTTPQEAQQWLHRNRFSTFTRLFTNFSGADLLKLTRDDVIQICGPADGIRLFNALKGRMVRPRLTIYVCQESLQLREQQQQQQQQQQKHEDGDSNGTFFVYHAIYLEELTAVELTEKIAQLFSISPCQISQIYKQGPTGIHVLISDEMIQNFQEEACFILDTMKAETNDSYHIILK
inactive: [1] -0.035 | [2] 0.08 | [3] -0.115 | [4] 0.01 | [5] -0.042 | [6] -0.007 | [7] -0.02 | [8] -0.038 | [9] -0.044 | [10] 0.035 | [11] -0.055 | [12] 0.054 | [13] 0.032 | [14] -0.028 | [15] 0.051 | [16] -0.026 | [17] 0 | [18] 0.059 | [19] -0.02 | [20] 0.026

TFIP11 (UniProt Q9UBB9)
Sequence of UniProt Q9UBB9 (Q9UBB9 whole entry, looked up): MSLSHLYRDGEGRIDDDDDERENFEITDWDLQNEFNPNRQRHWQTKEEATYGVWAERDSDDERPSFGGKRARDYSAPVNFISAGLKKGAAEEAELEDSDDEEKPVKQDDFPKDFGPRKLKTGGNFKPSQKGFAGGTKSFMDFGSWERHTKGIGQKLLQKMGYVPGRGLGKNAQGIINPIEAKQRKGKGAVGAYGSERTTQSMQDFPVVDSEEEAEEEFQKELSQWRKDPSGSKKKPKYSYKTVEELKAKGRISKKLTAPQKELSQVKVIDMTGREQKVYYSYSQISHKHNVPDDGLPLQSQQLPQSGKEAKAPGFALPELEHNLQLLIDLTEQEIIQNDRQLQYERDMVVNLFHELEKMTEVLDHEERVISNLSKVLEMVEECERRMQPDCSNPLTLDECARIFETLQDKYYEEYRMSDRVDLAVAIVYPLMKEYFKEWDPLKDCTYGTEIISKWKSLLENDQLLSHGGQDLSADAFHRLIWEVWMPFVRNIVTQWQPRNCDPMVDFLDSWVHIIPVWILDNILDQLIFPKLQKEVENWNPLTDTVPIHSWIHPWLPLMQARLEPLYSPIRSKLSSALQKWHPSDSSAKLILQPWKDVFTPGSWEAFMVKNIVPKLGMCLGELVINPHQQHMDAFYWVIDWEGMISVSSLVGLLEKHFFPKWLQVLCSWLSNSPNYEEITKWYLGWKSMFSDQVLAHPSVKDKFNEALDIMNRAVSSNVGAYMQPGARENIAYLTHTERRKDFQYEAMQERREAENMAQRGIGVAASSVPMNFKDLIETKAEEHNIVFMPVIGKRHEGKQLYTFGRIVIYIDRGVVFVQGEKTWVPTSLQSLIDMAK
inactive: [1] -0.026 | [2] -0.099 | [3] -0.082 | [4] -0.025 | [5] -0.027 | [6] 0.023 | [7] -0.036 | [8] -0.008 | [9] 0.074 | [10] -0.016 | [11] 0.059 | [12] 0.001 | [13] 0.023 | [14] 0.008 | [15] -0.022 | [16] 0 | [17] -0.034 | [18] 0.016 | [19] 0.031 | [20] -0.003

UBXN6 (UniProt Q9BZV1)
Sequence of UniProt Q9BZV1 (Q9BZV1 whole entry, looked up): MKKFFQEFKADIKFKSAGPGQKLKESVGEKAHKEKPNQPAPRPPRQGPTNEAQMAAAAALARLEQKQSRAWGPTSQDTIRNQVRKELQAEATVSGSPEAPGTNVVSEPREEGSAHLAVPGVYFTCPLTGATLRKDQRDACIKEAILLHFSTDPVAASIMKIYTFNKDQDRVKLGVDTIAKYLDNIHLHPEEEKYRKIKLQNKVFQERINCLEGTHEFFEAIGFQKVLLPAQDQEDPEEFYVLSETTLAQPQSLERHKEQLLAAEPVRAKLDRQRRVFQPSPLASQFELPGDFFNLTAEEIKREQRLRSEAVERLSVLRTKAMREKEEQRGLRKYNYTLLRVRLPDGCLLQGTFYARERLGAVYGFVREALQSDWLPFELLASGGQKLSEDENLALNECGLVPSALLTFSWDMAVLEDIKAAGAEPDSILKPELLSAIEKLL
inactive: [1] -0.02 | [2] 0.001 | [3] 0.001 | [4] -0.024 | [5] 0.006 | [6] 0.036 | [7] -0.073 | [8] 0 | [9] -0.005 | [10] -0.007 | [11] 0.046 | [12] 0.174 | [13] 0.037 | [14] -0.012 | [15] 0.019 | [16] 0.121 | [17] -0.059 | [18] -0.038 | [19] 0.031 | [20] 0.041

TNPO3 (UniProt Q9Y5L0)
inactive: [1] 0.022 | [2] 0.001 | [3] -0.019 | [4] -0.018 | [5] 0.019 | [6] -0.008 | [7] 0 | [8] 0.018 | [9] 0.017 | [10] 0.021 | [11] -0.008 | [12] 0.015 | [13] 0.003 | [14] -0.023 | [15] -0.033 | [16] -0.006 | [17] 0 | [18] -0.015 | [19] 0.003 | [20] 0.008

TPM4 isoform 2 (UniProt P67936)
Sequence of UniProt P67936 (P67936 whole entry, looked up): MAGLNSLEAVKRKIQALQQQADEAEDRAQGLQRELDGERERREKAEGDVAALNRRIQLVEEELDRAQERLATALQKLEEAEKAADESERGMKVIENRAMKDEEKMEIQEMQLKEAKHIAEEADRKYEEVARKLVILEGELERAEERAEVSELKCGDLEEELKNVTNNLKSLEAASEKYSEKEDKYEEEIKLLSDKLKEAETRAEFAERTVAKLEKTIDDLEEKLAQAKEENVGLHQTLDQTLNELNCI
inactive: [1] -0.06 | [2] 0.011 | [3] -0.048 | [4] 0.067 | [5] 0.002 | [6] 0.024 | [7] -0.016 | [8] 0.016 | [9] -0.015 | [10] -0.022 | [11] -0.062 | [12] 0.016 | [13] -0.005 | [14] 0.032 | [15] -0.034 | [16] -0.027 | [17] -0.025 | [18] -0.06 | [19] -0.004 | [20] 0

TIMELESS (UniProt Q9UNS1)
Sequence of UniProt Q9UNS1 (Q9UNS1 whole entry, looked up): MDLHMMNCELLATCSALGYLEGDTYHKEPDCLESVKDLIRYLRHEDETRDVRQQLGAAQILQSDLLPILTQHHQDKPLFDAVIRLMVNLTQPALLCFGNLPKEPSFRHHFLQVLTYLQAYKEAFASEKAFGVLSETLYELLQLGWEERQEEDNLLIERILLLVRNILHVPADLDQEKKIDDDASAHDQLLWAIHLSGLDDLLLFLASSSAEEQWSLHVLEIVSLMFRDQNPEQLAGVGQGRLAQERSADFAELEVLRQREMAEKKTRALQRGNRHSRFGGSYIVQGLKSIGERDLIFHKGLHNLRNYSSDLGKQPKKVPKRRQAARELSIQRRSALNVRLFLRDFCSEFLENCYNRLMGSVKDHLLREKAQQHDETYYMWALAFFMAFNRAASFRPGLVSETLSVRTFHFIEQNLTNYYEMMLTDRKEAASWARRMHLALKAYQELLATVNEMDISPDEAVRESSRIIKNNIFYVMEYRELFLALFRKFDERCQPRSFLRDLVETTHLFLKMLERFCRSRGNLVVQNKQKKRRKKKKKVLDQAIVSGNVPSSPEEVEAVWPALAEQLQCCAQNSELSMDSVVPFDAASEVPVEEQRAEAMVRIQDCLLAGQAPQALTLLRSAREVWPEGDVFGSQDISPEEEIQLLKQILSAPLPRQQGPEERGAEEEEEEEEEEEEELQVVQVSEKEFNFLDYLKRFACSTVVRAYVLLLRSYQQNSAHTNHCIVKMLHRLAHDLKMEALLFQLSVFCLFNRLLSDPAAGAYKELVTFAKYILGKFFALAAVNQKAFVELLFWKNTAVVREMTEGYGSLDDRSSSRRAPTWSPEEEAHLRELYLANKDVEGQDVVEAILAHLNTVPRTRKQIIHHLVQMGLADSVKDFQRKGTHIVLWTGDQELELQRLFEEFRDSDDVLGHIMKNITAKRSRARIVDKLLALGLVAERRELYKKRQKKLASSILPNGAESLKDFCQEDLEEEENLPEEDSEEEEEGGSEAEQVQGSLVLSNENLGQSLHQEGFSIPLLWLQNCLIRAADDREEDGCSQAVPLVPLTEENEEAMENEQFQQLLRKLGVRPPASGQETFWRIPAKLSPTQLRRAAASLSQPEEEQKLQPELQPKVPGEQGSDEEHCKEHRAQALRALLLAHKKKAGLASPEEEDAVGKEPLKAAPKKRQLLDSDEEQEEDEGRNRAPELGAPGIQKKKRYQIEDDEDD
inactive: [1] 0.023 | [2] 0.069 | [3] -0.083 | [4] -0.003 | [5] -0.002 | [6] -0.001 | [7] -0.068 | [8] -0.018 | [9] 0 | [10] -0.032 | [11] 0.011 | [12] -0.079 | [13] 0.006 | [14] -0.053 | [15] -0.01 | [16] 0.011 | [17] -0.007 | [18] -0.01 | [19] 0.029 | [20] -0.027

TRAPPC10 (UniProt P48553)
Sequence of UniProt P48553 (P48553 whole entry, looked up): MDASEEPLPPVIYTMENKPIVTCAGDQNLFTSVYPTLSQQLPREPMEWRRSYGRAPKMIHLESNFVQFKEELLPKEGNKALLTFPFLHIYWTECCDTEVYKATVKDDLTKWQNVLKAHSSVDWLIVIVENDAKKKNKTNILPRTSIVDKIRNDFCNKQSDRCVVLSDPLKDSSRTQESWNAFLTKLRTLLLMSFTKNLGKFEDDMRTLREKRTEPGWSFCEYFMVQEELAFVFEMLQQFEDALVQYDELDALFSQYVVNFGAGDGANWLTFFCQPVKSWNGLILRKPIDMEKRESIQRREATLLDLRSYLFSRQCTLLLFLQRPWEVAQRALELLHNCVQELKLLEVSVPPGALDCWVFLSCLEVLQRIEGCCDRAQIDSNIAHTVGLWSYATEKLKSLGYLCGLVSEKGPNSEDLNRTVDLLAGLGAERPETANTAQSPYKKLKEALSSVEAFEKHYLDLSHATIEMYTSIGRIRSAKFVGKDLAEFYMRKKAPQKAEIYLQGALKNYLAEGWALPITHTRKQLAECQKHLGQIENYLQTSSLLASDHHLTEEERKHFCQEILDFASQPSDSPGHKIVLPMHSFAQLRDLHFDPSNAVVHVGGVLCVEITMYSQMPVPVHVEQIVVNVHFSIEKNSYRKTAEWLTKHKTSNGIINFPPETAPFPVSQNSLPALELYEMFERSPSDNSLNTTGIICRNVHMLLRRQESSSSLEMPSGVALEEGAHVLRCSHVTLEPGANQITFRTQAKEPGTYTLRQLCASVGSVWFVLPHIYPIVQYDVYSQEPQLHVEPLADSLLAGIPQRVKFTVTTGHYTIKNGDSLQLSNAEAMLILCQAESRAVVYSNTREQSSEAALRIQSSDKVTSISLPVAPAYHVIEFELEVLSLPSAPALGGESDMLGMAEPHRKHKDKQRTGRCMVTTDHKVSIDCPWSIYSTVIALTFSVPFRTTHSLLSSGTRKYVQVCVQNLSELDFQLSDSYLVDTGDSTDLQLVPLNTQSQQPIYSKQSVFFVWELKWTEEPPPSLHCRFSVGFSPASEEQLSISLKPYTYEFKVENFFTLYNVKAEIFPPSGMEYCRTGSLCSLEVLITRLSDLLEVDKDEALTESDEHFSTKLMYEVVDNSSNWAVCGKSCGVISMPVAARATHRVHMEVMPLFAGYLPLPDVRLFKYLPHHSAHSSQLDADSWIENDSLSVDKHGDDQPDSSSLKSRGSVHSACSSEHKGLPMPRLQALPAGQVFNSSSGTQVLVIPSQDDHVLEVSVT
inactive: [1] 0.066 | [2] 0.031 | [3] 0.027 | [4] 0.045 | [5] 0.018 | [6] 0.004 | [7] -0.058 | [8] 0.057 | [9] 0.005 | [10] 0.013 | [11] -0.006 | [12] -0.004 | [13] 0.025 | [14] -0.03 | [15] 0.027 | [16] 0.002 | [17] -0.029 | [18] 0.019 | [19] 0.02 | [20] -0.004
